Data reported in PubChem BioAssay AID588343 (Broad Institute, 2011).
About 650 (54%) of roughly 1,200 compounds were called active. Inconclusive results (about 5%) are left out.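 Rule for the calls: active = signal-lowering curve whose fitted half-maximal concentration is at or below ten times the top valid dose tested; inconclusive = flat curve with 30 to 70% inhibition, or poor fit; inactive = signal increase, flat within 30%, or potency beyond limit.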 So high a share suggests a set chosen from earlier hits. Not all results are given here. Potency and affinity values are given separately.

Assay: inhibitors of LMP1-driven NF-kB reporter, dose response, cell-based, HEK293, luciferase, cherry-pick (AID 588343)
Conditions: HEK293 LMP1 TES2 NF-kB luciferase reporter, 16 h; series mostly up to 35 µM

outcome, inactive:
COC(=O)c1[nH]c2cccc(C)c2c1NC(=O)CN1CCCc2ccccc21
CCCCOc1ccc2c(c1)/C(=C(\C(Cl)=C(Cl)Cl)[N+](=O)[O-])N2
COCCNC(=O)C(=O)NCC1OCCN1C(=O)c1ccc(Cl)cc1 (configuration not stated)
COCCCn1cnnc1SCC(=O)Nc1ccc(S(=O)(=O)N2CCCC2)cc1
CNc1ccc(Br)cc(C(=O)/C=C/c2cccc(OC)c2)c1=O
CN(CCNC(=O)C1CCN(S(=O)(=O)N2CCOCC2)CC1)CCc1ccccc1
Cn1cccc1/C=N/n1c(-c2ccc(Cl)cc2Cl)n[nH]c1=S
COc1ccc(CN2C(=O)c3cccnc3C2Nc2cc(Cl)ccc2OC)cc1 (configuration not stated)
O=C(COC(=O)c1cc2ccccc2cc1O)NCc1ccccc1
COc1ccc(-c2nc(C)ncc2-c2ccccc2)c(O)c1
O=C(Nc1ccccn1)NC1CCCCC1
Cc1ccc(NC(=O)NNS(=O)(=O)c2ccc(Br)cc2)cc1
CC1CN(c2cc(=O)n(-c3ccccc3)c(=O)[nH]2)CC(C)O1 (configuration not stated)
Cc1ccc(-n2nc(C(=O)NCc3ccc(C)o3)c3c4ccccc4n(C)c3c2=O)cc1
Nc1nc(N)nc(-c2cc(Cl)ccc2Cl)n1
COc1ccccc1NC(=O)Cn1nnc(-c2ccccc2NS(=O)(=O)c2ccccc2)n1
CC1CCCN(C(=O)COC(=O)c2n[nH]c3ccccc23)C1 (configuration not stated)
COc1ccc(-c2[nH]ncc2/C=N\NS(=O)(=O)c2ccc(Cl)cc2)cc1
COc1ccc(S(=O)(=O)NCC(c2cccnc2)N2CCN(c3ccc(F)cc3)CC2)cc1C (configuration not stated)
CC1(C)CC(=O)C(CC2=C(O)CC(C)(C)CC2=O)=C(O)C1
COc1ccccc1OCc1ccc(C(=O)c2ccccc2)cc1
CSc1ccccc1OCc1cc(C(=O)N2CCC[C@H]2C(N)=O)no1
Cc1ccc(C(=O)NCC(=O)N(C)Cc2cccc(F)c2)s1
CCCC(=O)C1=C(O)C(C(=O)OC)C(C)(C)CC1=Nc1ccncc1 (configuration not stated)
CSc1ccccc1NC(=O)CN1CCCCC1C (configuration not stated)
CCSc1nnc(NC(=O)CCn2c(=O)oc3ccccc32)s1
CCOc1cc(C(=O)OC(C)C(=O)Nc2ncc(Cl)cc2Cl)ccc1OCC(=O)N1CCOCC1 (configuration not stated)
O=C(CN1C(=O)c2ccccc2C1=O)NNC1=NS(=O)(=O)c2ccccc21
Cc1onc(-c2c(Cl)cccc2Cl)c1C(=O)N[C@@H]1C(=O)N2[C@@H]1SC(C)(C)[C@@H]2C(=O)O
COc1ccccc1N1CCN(CCCNC(=O)C2CCCN(c3ncnc4c3nc3n4CCCCC3)C2)CC1 (configuration not stated)
C=CCN1CCN(C(CC(C)C)c2nnnn2CCOC)CC1 (configuration not stated)
Cn1c(CC(=O)Nc2ccc(F)cc2)nnc1SCC(=O)Nc1nncs1
O=C(Cn1nc(C(F)(F)F)c2c1CCC2)NC1CCCCC1
O=C(O)CCc1nc(-c2ccc(Cl)cc2)no1
O=C(CCCN1C(=O)[C@H]2CC=CC[C@H]2C1=O)NCc1nc(-c2ccc(Cl)cc2)no1
COc1ccc(NC(=O)CCS(=O)(=O)c2ccc3c(c2)CCN3C(C)=O)cc1
Cc1ccccc1NC(=O)CN1C(=O)S/C(=C\c2cccn2-c2cccc(C(=O)O)c2)C1=O
COc1ccc(N2C(=O)C(=O)/C(=C(/O)c3ccc(C)cc3)C2c2cccnc2)cc1 (configuration not stated)
CC(=O)Nc1ccc(OCCCNC(=O)c2c(-c3ccccc3)noc2C)cc1
COC(=O)c1ccc(COc2ccccc2/C=C/C(=O)c2ccc(OCC(=O)O)cc2)cc1
Cc1ccc(C)c(S(=O)(=O)N2CCN(CC(=O)N3CCc4ccccc4C3)CC2)c1
CCc1c(C)nc2cc(-c3ccc(OC)c(OC)c3)nn2c1NCC1CC1
NC(=O)C1(Nc2ccc([N+](=O)[O-])cc2)CCCC1
CCCCCC(=O)N1CCN(c2ccc(C(C)=O)cc2F)CC1
O=C(C1CCCCC1)N1CCN(c2ncccn2)CC1
CCN(CC)Cc1cc(Nc2ccnc3cc(Cl)ccc23)ccc1O
O=C1CCC(C(=O)N2CCCCCC2)CN1CCc1ccc(Cl)cc1 (configuration not stated)
COc1ccc(OC)c2[nH]c(=O)c(CCNC(=O)c3ccc(S(=O)(=O)N(C)C)cc3)cc12
O=C(c1sc2cc([N+](=O)[O-])ccc2c1Cl)N1CCOCC1
COc1ccc(-c2cn3nc4c(nc3n2)CCCC4)cc1
O=C(O)c1cccc(NC(=O)c2cn(-c3ccccc3)nc2-c2ccc(F)cc2)c1
O=C(CCC(=O)NNC(=O)Nc1cccc(Cl)c1)NCc1ccccc1
CC(C)(C)c1cc(C(=O)NNC(=O)Nc2cccc(Cl)c2)n(Cc2ccccc2)n1
CC(CN1CCCCC1)OC(=O)c1ccc2c(c1)OCO2 (configuration not stated)
COc1cccc(CC(=O)NNC(=O)c2ccc3c(c2)OCO3)c1
COC(=O)C1=C(C)N(CCCC(=O)O)C(=O)NC1c1cccc(Cl)c1Cl (configuration not stated)
CCc1nnc(NC(=O)c2ccc(S(=O)(=O)N3CCOCC3)cc2)s1
COc1ccc(CN(C(=O)c2nsc(Cl)c2Cl)C(C(=O)NC2CCCC2)c2ccc(C)cc2)cc1 (configuration not stated)
Cn1cc(SCC(=O)NCC2CCCO2)c2ccccc21 (configuration not stated)
CN(Cc1ccc(F)cc1)C(=O)CN1CCN(S(=O)(=O)c2ccc3c(c2)OCCCO3)CC1
Cc1c(C=O)c2ccccn2c1C(=O)c1ccccc1Cl
COc1cc(/C=N/NC(=O)c2cccc(S(=O)(=O)N3CCOCC3)c2)cc(OC)c1O
CC(=O)c1ccccc1OCC(=O)Nc1cccc(S(=O)(=O)N2CCCC2)c1
Cc1ccc(S(=O)(=O)N2CCCCC2)cc1NC(=O)CNc1ccccc1N1CCCC1=O
Cc1ccc(-c2nnn(CC(=O)N(Cc3ccco3)C(C(=O)NC(C)(C)C)c3ccncc3)n2)o1 (configuration not stated)
CCOC(=O)Cc1csc(N/N=C\c2ccc(N(C)C)cc2)n1
COc1ccc(/C=N/NC(=O)COc2ccccc2-c2ccccc2)cc1
